Assay outcomes: PubChem, National Center for Advancing Translational Sciences (NCATS)
Only some compounds are listed: those with a hit (about 7.3% of all), similar ones and a draw of the others.
Tau fluor cs – counter-screen for tau fibril formation inhibitors; tau K18 P301L Alexa594 fluorescence, heparin fibrillization; Potency, µM (series often up to 57.7 µM); hit rate 0.93% among 280,000; further: nearly all actives have a fitted effect of over 55% in size
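Human K18 P301L tau (15 uM unlabeled plus 0.24 uM Alexa 594-labeled, final) in 100 mM sodium acetate pH 7 was mixed with compound and 20 uM heparin and incubated 6 hr at 37 C.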
RORg inh – inhibitors of mouse ROR gamma transcriptional activity | Potency, µM (top dose mostly 53.6 µM), usual class: inhibitors | Drosophila S2 Gal4-RORgamma UAS-luciferase reporter, 20 h | P51450 | AID 2551 | hit rate 5.4% among 310,000; further: nearly all actives have a fitted effect of over 60% in size
Target sequence (P51450 whole entry, looked up, the tested form may be a part): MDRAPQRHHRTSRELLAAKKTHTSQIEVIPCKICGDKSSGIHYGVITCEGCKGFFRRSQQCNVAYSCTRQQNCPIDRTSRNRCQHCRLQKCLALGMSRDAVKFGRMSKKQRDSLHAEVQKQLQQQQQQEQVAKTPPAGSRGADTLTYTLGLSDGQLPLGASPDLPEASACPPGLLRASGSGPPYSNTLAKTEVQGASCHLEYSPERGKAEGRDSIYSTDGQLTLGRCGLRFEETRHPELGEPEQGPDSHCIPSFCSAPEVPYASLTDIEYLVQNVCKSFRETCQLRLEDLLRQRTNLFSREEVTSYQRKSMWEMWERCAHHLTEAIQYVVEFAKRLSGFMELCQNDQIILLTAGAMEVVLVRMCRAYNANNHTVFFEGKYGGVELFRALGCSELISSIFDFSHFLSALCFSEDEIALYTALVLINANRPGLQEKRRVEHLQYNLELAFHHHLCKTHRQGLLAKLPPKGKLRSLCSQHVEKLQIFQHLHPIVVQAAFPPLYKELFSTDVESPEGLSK
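Stably transfected Drosophila Schneider cells are the test system, with ROR gamma fused to Gal4 and luciferase under UAS control; luminescence is read after 20 hr of 700 uM copper sulfate induction at ambient temperature.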
Tau FP inhib – tau fibrillization inhibition (FP); P10636; hit rate 0.39% among 280,000; K18 P301L tau heparin fibrillization, Alexa594 FP, 6 h; Potency, µM (highest dose often 57.7 µM), actives largely listed as inhibitors; further: nearly all actives have a fitted effect of over 55% in size
Target sequence (P10636 561-689 P618L limits assumed): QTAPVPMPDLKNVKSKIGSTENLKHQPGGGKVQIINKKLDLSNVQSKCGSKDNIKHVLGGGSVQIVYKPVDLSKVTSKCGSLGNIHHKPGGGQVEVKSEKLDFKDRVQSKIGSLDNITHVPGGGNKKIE
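Compound effects on tau fibrillization are measured by Alexa 594 fluorescence polarization (ex 555, em 632 nm). K18 P301L tau is used at 15 uM with 0.24 uM labeled tracer, and 20 uM heparin induces aggregation over 6 hr at 37 C.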
VP16 counter – Gal4-VP16 reporter inhibition counter-screen | Potency, µM (series often up to 53.6 µM), actives largely listed as inhibitors | hit rate 3.5% among 310,000 | Drosophila S2 Gal4-VP16 UAS-luciferase, luminescence, 20 h;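 further: Gal4-VP16 expression switched on by copper sulfate through the metallothionein promoter; nearly all actives have a fitted effect of over 50% in size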
Tau ThT inhib – tau fibrillization inhibition (ThT binding). recombinant tau K18 P301L, heparin-induced fibrillization, ThT fluorescence. Potency, µM (doses to about 57.4 µM), hits mostly inhibitors. hit rate 2.1% among 270,000; further: nearly all actives have a fitted effect of over 55% in size
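ThT emission at 510 nm, taken 1 hr after adding 30 uM dye, quantifies aggregates formed when 20 uM heparin acts on human tau K18 P301L for 6 hr at 37 C.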
Of the large screens only hits and unclear results are named; the others gave an inactive call; [ ] = remark or other dose. The call rests on the fitted dose curve; in most records, active means well fitted curve in the direction sought with a large enough effect; inconclusive means small, poorly fitted or top-dose-only effect, or another doubt; inactive means no such curve, though single readings can be large; an effect the other way counts as inactive or inconclusive.

COc1ccc(-n2nnnc2S(=O)(=O)Cc2ccc(C(=O)O)cc2)cc1	Tau ThT inhib inconclusive
COc1cc(/C=C/c2ccc3cccc(OC)c3n2)c(OC(C)=O)c([N+](=O)[O-])c1	Tau fluor cs inconclusive, RORg inh inconclusive, Tau FP inhib inconclusive, VP16 counter inconclusive, Tau ThT inhib 2.8µM
CCOC(=O)c1ccc(N2CCOCC2)c(NC(=O)c2ccc3c(c2)OCO3)c1	none (no result: Tau fluor cs, Tau FP inhib, Tau ThT inhib)
COc1ccc(C(=O)CCC(=O)O)c2ccccc12	none (no result: Tau fluor cs, Tau FP inhib, Tau ThT inhib)
COc1ccc(/C=C/C(=O)NC(=S)NNC(=O)Cc2cccs2)cc1	RORg inh 11µM, VP16 counter inconclusive, Tau ThT inhib inconclusive
O=C(CSc1nnc(-c2ccncc2)o1)c1cccc([N+](=O)[O-])c1	Tau ThT inhib inconclusive
CCC(=O)Nc1sc2c(c1C#N)CCC2	none
COc1cc(/C=N/NC(=O)c2ccncc2)ccc1OC(=O)c1cccc(Br)c1	none (no result: Tau fluor cs, Tau FP inhib, Tau ThT inhib)
O=C(O)/C=C/C(=O)N1N=C(c2ccco2)CC1c1ccco1 (configuration not stated)	none (no result: Tau fluor cs, Tau FP inhib, Tau ThT inhib)
COc1ccc(NC(=O)C(NS(=O)(=O)c2cccc3nsnc23)C(C)C)cc1OC (configuration not stated)	none (no result: RORg inh, VP16 counter)
O=C(NCc1cc([N+](=O)[O-])ccc1O)c1cccc(NS(=O)(=O)c2ccccc2)c1	RORg inh 11µM, VP16 counter 13µM (no result: Tau fluor cs, Tau FP inhib, Tau ThT inhib)
NC(=O)SCC(=O)Nc1ccccc1C(=O)O	Tau FP inhib inconclusive, Tau ThT inhib 22.4µM
COc1ccc(C2CC3(CC(C)(C)NC(=O)N3)Oc3cc(O)ccc32)cc1 (configuration not stated)	RORg inh inconclusive
CCCCN(CC)S(=O)(=O)c1ccc(C(=O)Nc2nnc(-c3cccs3)o2)cc1	RORg inh 0.028µM, VP16 counter 0.13µM, Tau ThT inhib inconclusive
C/C(=N\NC(=S)NCc1ccccc1)c1ccc(C)o1	RORg inh 2.2µM, VP16 counter 7.1µM
c1ccc(-c2csc(NC3=NCCCCC3)n2)cc1	none
COc1cccc(NC(=O)Nc2ccc3nc(N4CCN(C)CC4)cc(C)c3c2)c1	Tau fluor cs 14.1µM[quencher], Tau FP inhib inconclusive, Tau ThT inhib inconclusive (no result: RORg inh, VP16 counter)
CCN(CC)S(=O)(=O)c1ccc(N2CCN(c3ccccc3OC)CC2)c(N)c1	RORg inh inconclusive, VP16 counter 22µM (no result: Tau fluor cs, Tau FP inhib, Tau ThT inhib)
Nc1ccc(-c2nc3ccc(N)cc3o2)cc1	RORg inh inconclusive, VP16 counter 11µM, Tau ThT inhib inconclusive
O=C(/C=C/c1ccncc1)c1ccc2c(c1)OCCO2	RORg inh 4µM, VP16 counter 5µM, Tau ThT inhib inconclusive
C=C(C(C)=O)C(O)c1ccco1 (configuration not stated)	Tau FP inhib inconclusive, Tau ThT inhib 28.2µM
COc1ccc2nc(NC(=O)c3cnccn3)sc2c1	RORg inh inconclusive, VP16 counter 10µM, Tau ThT inhib inconclusive
O=C1/C(=C\c2cc([N+](=O)[O-])ccc2O)SC(=S)N1Cc1ccc(Cl)cc1	VP16 counter inconclusive (no result: Tau fluor cs, Tau FP inhib, Tau ThT inhib)
O=C(N/N=C/c1ccco1)c1cc(-c2cccc(Br)c2)nc2ccccc12	RORg inh 3.2µM, Tau FP inhib inconclusive, VP16 counter 5.6µM
CCN(CC)S(=O)(=O)c1ccc2c(c1)c(=O)c(C(=O)N1CCN(c3ccc(F)cc3)CC1)cn2C	Tau ThT inhib inconclusive (no result: RORg inh, VP16 counter)
O=C(NCCNC(=O)c1ccc([N+](=O)[O-])cc1)c1ccncc1	Tau ThT inhib inconclusive
CC1(C)CC2(CC(c3ccccc3)Oc3cc(O)ccc32)NC(=O)N1 (configuration not stated)	none
Cc1ccc(NC(=O)C2CCCN2S(=O)(=O)c2ccc3nc(-c4ccccc4)[nH]c3c2)cc1F (configuration not stated)	Tau fluor cs 28µM[quencher], Tau FP inhib inconclusive (no result: RORg inh, VP16 counter)
CCn1c2ccccc2c2cc(NC(=O)CSc3nnc(-c4ccc(OC)c(OC)c4)n3N)ccc21	Tau fluor cs inconclusive, RORg inh inconclusive, Tau ThT inhib inconclusive
Cc1cc2c(nc1C)CCCN2C[C@@H](O)CN1CCN(C)CC1	none
O=C(CCCCCN1C(=O)[C@@H]2Cc3ccccc3CN2C1=O)Nc1ccccc1Cl	none (no result: Tau fluor cs, Tau FP inhib, Tau ThT inhib)
Cc1cc(/C=N/n2cnnc2)c(C)n1-c1ccc(Cl)cc1	Tau FP inhib inconclusive
CC(/C=N/NC(=O)c1cc(-c2ccncc2)nc2ccccc12)=C\c1ccco1	Tau fluor cs inconclusive, Tau ThT inhib inconclusive
Cc1cc(C)cc(NS(=O)(=O)c2c(C)nc3scc(C)n3c2=O)c1	none (no result: RORg inh, VP16 counter)
FC(F)(F)c1ccccc1NC(=S)Nn1cnnc1	none (no result: Tau fluor cs, Tau FP inhib, Tau ThT inhib)
COC(=O)Cc1ccc(NC(=S)Nc2ccccn2)cc1	RORg inh 5µM, VP16 counter inconclusive
C/C=C/C=C/C(=O)[C@@H]1[C@@H]([C@]2(C)OC(=O)C(C)=C2O)[C@H]2/C(=C(O)/C=C/C=C/C)C(=O)[C@]1(C)C(=O)C2(C)O (some centres not stated)	Tau FP inhib inconclusive, Tau ThT inhib 14µM
CC1(C)CC2(CC(c3ccccc3)c3ccc(O)cc3O2)NC(=S)N1 (configuration not stated)	RORg inh 11µM
CN1CCN(c2ncc3nc(-c4cccs4)c(=O)n(Cc4cccs4)c3n2)CC1	RORg inh 13µM, VP16 counter inconclusive (no result: Tau fluor cs, Tau FP inhib, Tau ThT inhib)
COc1cccc(/C=N/Nc2cc(-n3nc(C)cc3-c3ccccc3)ncn2)c1O	Tau fluor cs inconclusive, RORg inh inconclusive, VP16 counter 1µM
Cc1ccc(NC(=O)c2c([N+](=O)[O-])c(C(C)(C)C)nn2C)cc1	none
S=C(NNc1nc(Nc2ccccc2)nc(N2CCCCC2)n1)NC1CCCCC1	RORg inh 4.5µM, VP16 counter 13µM
O=C(c1ccccc1)N1N=C(C(F)(F)F)CC1(O)c1ccccc1O (configuration not stated)	RORg inh 8.91µM, VP16 counter 12.6µM (no result: Tau fluor cs, Tau FP inhib, Tau ThT inhib)
C/C=C/C=N/Nc1nc(-c2ccc([N+](=O)[O-])cc2)cs1	Tau fluor cs inconclusive, Tau ThT inhib 3.5µM
CC(=O)Nc1cccc(-c2nnc(SCC(=O)c3cc([N+](=O)[O-])ccc3Cl)o2)c1	Tau fluor cs 20µM[quencher], Tau ThT inhib inconclusive (no result: RORg inh, VP16 counter)
COc1ccc(C2C(C(=O)OC(C)C)=C(C)N=c3s/c(=C\c4cccs4)c(=O)n32)cc1 (configuration not stated)	Tau ThT inhib inconclusive
CC(C)(C)c1ccc(OCC(=O)N/N=C/c2cc(Br)ccc2OC(=O)c2ccco2)cc1	RORg inh 0.25µM, VP16 counter 1.3µM
Cc1cccc(Oc2ccc(S(=O)(=O)N3CCCCC3)cc2N)c1	none
COc1cccc(C2CCCN2Cc2nc(-c3sccc3C)oc2C)c1 (configuration not stated)	RORg inh 28µM
COc1ccc2nc(NC(=O)c3cccc(-c4cc5ccccc5oc4=O)c3)sc2c1	RORg inh 10µM, VP16 counter 10µM
Cc1ccc(NC(=O)Nc2c(C)n(C)n(-c3ccccc3)c2=O)c(Cl)c1	none (no result: RORg inh, VP16 counter)
COc1cccc(N2CCN(C(=S)Nc3cc(C)cc(C)c3)CC2)c1	RORg inh 4µM
COc1ccc(C(=O)NC(=S)N2CCCc3ccccc32)cc1OC	Tau ThT inhib inconclusive
Cc1cc(NCc2ccccc2)nc(-c2ccccc2O)n1	Tau fluor cs 12.6µM[quencher], RORg inh inconclusive, Tau FP inhib inconclusive, Tau ThT inhib inconclusive
